Screening results from PubChem.
This is a sample that favours compounds with a hit; in the whole collection about 12% have one here.
G9a block = blocks human histone lysine methyltransferase G9a; Q96KQ7; G9a H3K9 monomethylation, AlphaScreen, 2 h; Potency, µM (doses to about 102 µM), for the others: at the highest dose activity, negative = inhibition, usual class: inhibitors; 350,000 tested, 8.8% active; AID 504332; further: on the % scale 0 is the no-effect control and ±100 the full control effect; nearly all actives have a fitted effect of over 75% in size
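Methyltransferase reactions run at room temperature for 2 h (20 nM enzyme, 500 nM biotin-H3K9 peptide, 20 uM SAM) after a 15 min compound preincubation; product detected by AlphaScreen beads and anti-H3K9me1 antibody.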
BAZ2B inh = blocks human BAZ2B; Potency, µM (highest dose often 114 µM), for inactives: at the highest dose activity change, negative = inhibition, actives largely listed as inhibitors; 360,000 tested, 4.4% active; AlphaScreen BAZ2B-H3K14Ac peptide displacement; AID 504333; further: on the % scale 0 is the no-effect control and ±100 the full control effect; nearly all actives have a fitted effect of over 60% in size
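BAZ2B 50 nM plus b-H3(5-23)K14Ac 50 nM, PBS pH 7.4/0.01% Tween-20, 30 min RT; compound added (max 110 uM), 30 min RT; streptavidin donor/Ni-chelate acceptor beads 10 ug/mL final, 20 min dark; AlphaScreen read.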
PLK1 PBD block = blocks phosphopeptide binding to human PLK1 polo-box domain; P53350; Potency, µM, without a hit: max response, negative = inhibition, hits mostly inhibitors; AID 720504; 360,000 tested, 2.8% active; Plk1 PBD binding of FITC phosphopeptide, fluorescence polarization; further: series mostly up to about 57 µM; on the % scale 0 is the no-effect control and ±100 the full control effect; nearly all actives have a fitted effect of over 65% in size
Sfp PPTase inh = blocks B. subtilis Sfp PPTase activity; Biochemical Sfp PPTase activity, qHTS; Q9F4F7; 310,000 tested, 3.5% active; Potency, µM, inactives show largest response in the series, negative = inhibition, hits mostly inhibitors;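 further: the enzyme is Sfp with the accession as filed and its product quenches rhodamine fluorescence; 0% = enzyme reaction without inhibitor and -100% = no enzyme wells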
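With Hepes-Na pH 7.6 buffer containing 10 mM MgCl2, Sfp (15 nM) modified BHQ-2-YbbR (12.5 uM) using rhodamine-CoA (5 uM). Two reads 30 minutes apart at 525/598 nm yielded each well's rate.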
HP1b chromo inh = HP1-beta chromodomain-methylated histone interaction inhibition; AlphaScreen HP1-beta / biotin-H3K9me3 peptide binding; Potency, µM (series often up to 114 µM), for the others: at the highest dose activity change, negative = inhibition, hits mostly inhibitors; 390,000 tested, 0.56% active; P83916; further: nearly all actives have a fitted effect of over 70% in size
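HP1-beta protein (50 nM final) preincubated 30 min at room temperature with biotinylated H3(1-18)K9me3 peptide (50 nM) in PBS pH 7.4, 0.01% Tween-20, then compound added for 30 min. AlphaScreen streptavidin donor/nickel chelate acceptor beads (10 ug/mL final), 30 min dark, luminescence read.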
JMJD2A Tudor = inhibitors of human JMJD2A Tudor domain | O75164 | AlphaScreen JMJD2A-Tudor / H3K4me3 peptide binding | Potency, µM (top dose mostly 114 µM), without a hit: top-dose activity change, negative = inhibition, hits mostly inhibitors | 390,000 tested, 4.4% active; further: on the % scale 0 is the no-effect control and ±100 the full control effect; nearly all actives have a fitted effect of over 50% in size
Active calls of the source: *; u = inconclusive; x = no result given; ! = a repeat was not active; [ ] = another dose, or the depositor's remark. The call rests on the fitted dose curve; in most records, active means well fitted curve in the direction sought with a large enough effect; inconclusive means small, poorly fitted or top-dose-only effect, or another doubt; inactive means no such curve, though single readings can be large; an effect the other way counts as inactive or inconclusive. Potency means the concentration at half of the fitted maximal effect.

SMILES	G9a block	BAZ2B inh	PLK1 PBD block	Sfp PPTase inh	HP1b chromo inh	JMJD2A Tudor
COc1ccc(NCC(=O)N/N=C2\CCCC(C)C2)cc1 (stereo not given)	22%[59 µM]	-9%	-5%	1%	27%	-18%
CCOC(=O)c1c(-c2ccc(C)o2)csc1NC(=O)CN1CCOCC1	50µM*	u	-10%	45µM*	-7%	u
O=[N+]([O-])c1ccc(OCCN2CCCCCC2)cc1	32µM*	50µM*	0%	4%	u	2.8µM*
Cc1ccccc1CNS(=O)(=O)c1c(C(=O)N2CCCC2)c(C)n(C)c1C	-1%	-29%[57.1 µM]	u	13%	2%	-16%
O=C(COc1ccccc1)NN1C(=O)CSC1=S	u	-16%	0%	-8%	32%	4%
CCOC(=O)COn1c(=O)c(-c2ccc(F)cc2)[n+]([O-])c2ccccc21	-8%	11%	-22%	4%	22%	-15%
Cc1ccccc1NC1c2ccccc2C(=O)N1Cc1ccco1 (stereo not given)	45µM*	u	-12%	28µM*	16%	-32%
CCn1c(SCC(=O)Nc2cccc(C)c2)nc2c(c1=O)SC(C)C2 (stereo not given)	50µM*	-25%	-11%	12%	22%	-35%
CCCCC(=O)Nc1nnc(C2=COCCO2)o1	50µM*	u	-8%	u	-1%	-2%
O=C1CC(SCc2nc3ccccc3[nH]2)C(=O)N1c1ccc(F)cc1 (stereo not given)	u	-23%	-21%	-22%	50%	-27%
CCC(=O)Nc1sc(Cc2ccc3c(c2)OCO3)c(C)c1C(N)=O	10µM*	-32%	21µM*	40µM*	-32%	-23%
OC(COc1ccc2c(c1)OCO2)CN1CCN(c2ccccc2)CC1 (stereo not given)	50µM*	-38%	-9%	u	2%	u
COc1cc(CO)ccc1OCc1nnnn1-c1ccc(C)cc1	-4%	-1%	17µM*	14%	-4%	-21%
CC(C)CCNC(=O)C1CCN(Cc2cccc(OCc3ccccc3)c2)CC1	x	u	-13%	-29%	u	10µM*
CCOc1c(CNCCSc2nnnn2C)cccc1OC	-39%[59 µM]	-11%	x	x	15%	-6%
OC(CNCC1CCCO1)Cn1c2ccccc2c2ccccc21 (stereo not given)	u	1%	2%	9%	16%	-10%
CCc1ccc(S(=O)(=O)Nc2cc(SCC(=O)O)c(O)c3ccccc23)cc1	3.5µM*	u	1.2µM*	4µM*	u	22µM*
Cc1cc(O)c(C(C)C)cc1N=C1CSC(=O)N1	u	-8%	u	56µM*	1%	-26%
N#CC1=C(N)Oc2cc3ccccc3cc2C1c1cccs1 (stereo not given)	8%[0.0925 µM]	-12%	-2%	79µM*	18%	-9%
COc1ccc(C(=O)CSc2ncn[nH]2)cc1OC	u	8%	-28%	-10%	32%	40µM*
O=C(NCc1cccnc1)c1ccc2sc([C@@H]3O[C@H](CO)[C@H](O)[C@H](O)[C@H]3O)nc2c1	x	x	-17%	x	x	x
O=C(O)c1ccc(N=NNc2cccc([N+](=O)[O-])c2)cc1	45µM*	-30%	-8%	6%	-4%	-16%
N#C/C(=C/c1cn(-c2ccccc2)nc1-c1cccc(S(=O)(=O)N2CCOCC2)c1)C(=O)NCc1ccco1	1%[59 µM]	-18%	1%	15%	38%	-2%
O=c1c(C(c2ccc(Cl)cc2)c2c(O)nc3n(c2=O)CCCS3)c(O)nc2n1CCCS2	-48%	-16%	u	-10%	50%	-11%
COc1ccc(CNc2cccc3[nH]c(C(F)(F)F)nc23)cc1	-13%[2.33 µM]	u	-12%	-1%	18%	u
SMILES	G9a block	BAZ2B inh	PLK1 PBD block	Sfp PPTase inh	HP1b chromo inh	JMJD2A Tudor
O=[N+]([O-])c1cc([N+](=O)[O-])c(Oc2cc(F)cc(F)c2)cc1NN1CCCCC1	16%[2.33 µM]	-1%	27µM*	x	6%	u
Cc1ccc2cc3cc(C(=O)N4CC(C)CC(C)C4)oc3nc2c1 (stereo not given)	3%[59 µM]	10%	13µM*	-13%	7%	-27%[11.4 µM]
Cn1c(SCC#N)nnc1-c1cnccn1	1.4µM*	1%	-1%	9%	25%	-11%
NC(=O)C1CCCN1S(=O)(=O)c1ccc2ccccc2c1 (stereo not given)	x	-4%	2%	23%	16%	-15%
COCCn1c(SCc2cc(=O)n3ccsc3n2)nnc1-c1ccncc1	2%[59 µM]	-16%	24µM*	-1%	6%	40µM*
Cc1ccccc1C(=O)Nc1ccc(Br)c(C)n1	18%[59 µM]	30%	u	1%	18%	15%[11.4 µM]
Cc1cccc(Cn2c(=O)n(CC3CCC(C(=O)N4CCOCC4)CC3)c(=O)c3sccc32)c1 (stereo not given)	5%[59 µM]	-15%	x	x	48%	-14%
Cc1c(NC(=O)c2ccc(Cl)nc2)cccc1-c1nc2cccnc2s1	21%	-16%	-18%	13%	79%	-3%
CCOC(=O)C(N)CSC1CC(=O)N(c2ccc(OC)cc2)C1=O (stereo not given)	45µM*	-17%	-11%	-3%	27%	-18%
Cc1cccc(C(=O)NCCCNC(=O)c2cccnc2)c1	-1%	0%	-8%	17%	13%	-7%
CCc1ccc(NC(=O)COC(=O)/C=C/c2ccco2)cc1	x	x	-12%	x	u	u
O=C(O)c1ccc(N2CCCCC2)cc1O	x	-5%	2%	-3%	37%	-8%
COC(=O)C1=C(C(=O)OC)[C@@H]2N(C)c3ccccc3[C@@]23C[C@@H](C(=O)OC)N(S(=O)(=O)c2ccc4c(c2)OCCN4C)C3=N1	x	x	x	5%	x	x
Cc1ccc(C)c(S(=O)(=O)N2CCN(C(=O)/C=C/c3ccco3)CC2)c1	-21%[12.7 µM]	u	u	x	u	45µM*
NNC(=O)c1sc2cc(C(F)(F)F)cnc2c1-c1cccs1	-18%	-10%	-4%	7%	43%	-6%
Cc1cccc(NC(=O)NCc2ccc3c(c2)cc(C)n3C)c1	u	u	-2%	50µM*	-5%	u
CCOC(=O)c1[nH]c2ccccc2c1NC(=O)c1ccco1	-37%[12.7 µM]	-10%	-6%	50µM*	10%	-15%
O=C(CN1CCN(c2ccc(O)cc2)CC1)NC(=O)NCc1ccco1	7.9µM*	-36%	-9%	40µM*	u	-13%[57.1 µM]
CC(C)C(NS(=O)(=O)c1ccc2c(c1)OCCCO2)C(=O)O (stereo not given)	1%[59 µM]	9%	24µM*	18%	u	u
